# Measured values taken from PubChem BioAssay (NCATS).
# Inconclusive results are not listed. Where a call stands in place of a potency, no number is given. Values without a mark were called inactive. Active and inactive are the calls of the source. Unless noted, the call rests on the fitted dose curve; in most records, active means well fitted curve in the direction sought with a large enough effect; inconclusive means small, poorly fitted or top-dose-only effect, or another doubt; inactive means no such curve, though single readings can be large; an effect the other way counts as inactive or inconclusive.
# Key:
# [1] = target: Aldehyde dehydrogenase, mitochondrial (Homo sapiens) (UniProt P05091); assay: qHTS for Inhibitors of the Aldehyde Dehydrogenase Family (ALDH2) Confirmatory screens (AID 2061303; active means well fitted inhibition curve with a large enough effect; title and protocol of this record describe different tests; further: nearly all actives have a fitted effect of over 45% in size; further: potency means the concentration at half of the fitted maximal effect)
# [2] = qHTS for Inhibitors of the Aldehyde Dehydrogenase Family (ALDH1A2, ALDH1A3, ALDH2, ALDH3A1) (AID 2061307); further: nearly all actives have a fitted effect of over 50% in size; on potency: test system not described further here; potency means the concentration at half of the fitted maximal effect
# [3] = target: Aldehyde dehydrogenase, mitochondrial (Homo sapiens) (UniProt P05091); assay: qHTS for Inhibitors of the Aldehyde Dehydrogenase Family (ALDH2) Primary screen (AID 2061308); further: nearly all actives have a fitted effect of over 55% in size; further: potency means the concentration at half of the fitted maximal effect
# [4] = target: Retinaldehyde dehydrogenase 3 (Homo sapiens) (UniProt P47895); assay: qHTS for Inhibitors of the Aldehyde Dehydrogenase Family (ALDH1A3) Confirmatory screens (AID 2061311); further: nearly all actives have a fitted effect of over 60% in size; further: potency means the concentration at half of the fitted maximal effect
# [5] = target: Retinal dehydrogenase 2 (Homo sapiens) (UniProt O94788); assay: qHTS for Inhibitors of the Aldehyde Dehydrogenase Family (ALDH1A2) Confirmation screens (AID 2061314); further: nearly all actives have a fitted effect of over 65% in size; further: potency means the concentration at half of the fitted maximal effect
# [6] = target: Retinaldehyde dehydrogenase 3 (Homo sapiens) (UniProt P47895); assay: qHTS for Inhibitors of the Aldehyde Dehydrogenase Family (ALDH1A3) Primary screen (AID 2061315); further: potency means the concentration at half of the fitted maximal effect
# [7] = target: Aldehyde dehydrogenase 1A1 (Homo sapiens) (UniProt P00352); assay: qHTS for Inhibitors of the Aldehyde Dehydrogenase Family (ALDH1A1) Confirmatory screens (AID 2061316); further: nearly all actives have a fitted effect of over 65% in size; further: potency means the concentration at half of the fitted maximal effect
# [8] = BET inhibitor-based combinations targeting novel dependencies in MECOM-rearranged (r) AML: SET-2 cell line (AID 2202231); conditions: SET-2 AML cells viability, CellTiter-Glo luminescence, 48 h; viability: active compounds read low, series mostly up to about 46 µM; further: nearly all actives have a fitted effect of over 35% in size
# Summary of the method: (§1)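 Each compound was tested at eleven concentrations on cells seeded at 500/well. After two days' incubation, ATP-based luminescence reported viability; responses relative to DMSO and blank wells yielded AUC and cell-line-centred Z-AUC.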
# [9] = BET inhibitor-based combinations targeting novel dependencies in MECOM-rearranged (r) AML: OCI-AML3 cell line (AID 2202232); conditions: Potency: OCI-AML3 viability; further: series mostly up to about 46 µM; nearly all actives have a fitted effect of over 35% in size
# Summary of the method: as §1
# [10] = BET inhibitor-based combinations targeting novel dependencies in MECOM-rearranged (r) AML: UCSD-AML1 cell line (AID 2202235); further: series mostly up to about 46 µM; nearly all actives have a fitted effect of over 40% in size
# Summary of the method: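 First, 500 cells per well were seeded; next, drugs were pinned as 11-point doses; then plates sat 48 hr in the incubator; finally CellTiter-Glo was added and luminescence read, with AUC and Z-AUC computed.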
# [11] = BET inhibitor-based combinations targeting novel dependencies in MECOM-rearranged (r) AML: AML-191 cell line (AID 2202236; further: nearly all actives have a fitted effect of over 35% in size)
# Summary of the method: as §1
# [12] = BET inhibitor-based combinations targeting novel dependencies in MECOM-rearranged (r) AML: AML-194 cell line (AID 2202237; further: nearly all actives have a fitted effect of over 40% in size)
# Summary of the method: as §1
SMILES,Potency [1],Potency [2],Potency [3],Potency [4],Potency [5],Potency [6],Potency [7],"activity change, negative = inhibition [4]",viability [8] [%],Potency [9],Potency [10],Potency [11],Potency [12]
COc1ccc(C2Nc3ccccc3C(=O)N2CCO)cc1COc1ccc(NC(C)=O)cc1 (centres undefined),2 µM (active),3.18 µM (active),inactive,10 µM (active),14.2 µM (active),inactive,22.5 µM (active),,,,,,
Cc1nc(C)c(-c2ccc3ncnc(NCc4ncc[nH]4)c3c2)s1,inactive,inactive,inactive,inactive,inactive,inactive,inactive,,,,,,
CC(C)(C)c1ccc(C[C@H](C(=O)O)N2C(=O)c3ccc(C(=O)O)cc3C2=O)cc1,inactive,inactive,inactive,inactive,inactive,inactive,inactive,,,,,,
O=C1c2ccccc2NC(c2ccc(-c3cccc([N+](=O)[O-])c3)o2)N1O (centres undefined),4.49 µM (active),2.25 µM (active),10 µM (active),4.49 µM (active),2.52 µM (active),inactive,3.18 µM (active),,,,,,
c1cncc(-c2ccc(CNc3nc(C4CCCC4)nc4ccccc34)cc2)c1,inactive,inactive,inactive,11.3 µM (active),inactive,inactive,inactive,,,,,,
N#CSc1cc(SC#N)c(N)nc1N,14.1 µM (active),5.62 µM (active),3.55 µM (active),10.1 µM (active),1.79 µM (active),inactive,0.896 µM (active),,,,,,
O=C(NC1CCCc2c1cnn2-c1ccc(F)cc1F)c1ccccn1 (centres undefined),inactive,inactive,inactive,inactive,inactive,inactive,inactive,,,,,,
O=C(O)c1ccc(S(=O)(=O)N[C@H](Cc2ccc(C(F)(F)F)cc2)C(=O)O)cc1,inactive,inactive,inactive,inactive,inactive,inactive,inactive,,,,,,
FC(F)(F)c1cc(N2CCN(C(=S)Nc3cc(Cl)ccn3)CC2)cc(C(F)(F)F)c1,inactive,inactive,inactive,inactive,inactive,inactive,22.5 µM (active),,,,,,
COc1ccc(C[C@H](N)C(=O)N[C@H]2[C@@H](O)[C@H](n3cnc4c(N(C)C)ncnc43)O[C@@H]2CO)cc1,inactive,inactive,inactive,inactive,inactive,inactive,inactive,,,,,,
O=C1[C@@H]2[C@H]3CC[C@H](C3)[C@@H]2C(=O)N1CCCCN1CCN(c2ncccn2)CC1,inactive,inactive,inactive,,inactive,inactive,2.52 µM (active),-14.2% [at 0.022 µM],,,,,
CCc1nnc(-c2cnn(C)c2N)n1CCCn1ccnc1,inactive,inactive,inactive,inactive,inactive,inactive,inactive,,,,,,
Cc1ccc(S(=O)(=O)NC(N)=NCCC[C@@H](NC(=O)CNC(=O)c2ccccc2)C(=O)Nc2cc(C(F)(F)F)ccc2Cl)cc1,inactive,inactive,inactive,inactive,inactive,inactive,inactive,,,,,,
Fc1ccc(CSc2nc3ncc(Br)cc3[nH]2)cc1,inactive,inactive,inactive,inactive,inactive,inactive,inactive,,,,,,
O=C(O)c1ccc2c(c1)C(=O)N([C@H](Cc1ccc(F)cc1)C(=O)O)C2=O,inactive,inactive,inactive,inactive,inactive,inactive,inactive,,,,,,
CC(C)(C)c1ccc(SC2=NS(=O)(=O)c3ccccc32)cc1,inactive,inactive,inactive,inactive,12.7 µM (active),inactive,inactive,,,,,,
Cc1cccc(OC2=NS(=O)(=O)c3ccccc32)c1,inactive,inactive,inactive,inactive,inactive,inactive,inactive,,,,,,
Cc1nnc(-c2cnn(C)c2N)n1CCCn1ccnc1,inactive,inactive,inactive,inactive,inactive,inactive,inactive,,,,,,
Nc1nnc(-c2ccc3ccccc3c2)o1,inactive,inactive,inactive,inactive,inactive,inactive,inactive,,,,,,
N[C@@H](CCC(=O)O)C(=O)Nc1ccc(Cl)cc1C(=O)c1ccc[nH]1,inactive,inactive,inactive,inactive,inactive,inactive,inactive,,,,,,
Cc1ccc2nc(-c3ccccn3)c(Nc3ccccc3C)n2c1,inactive,inactive,inactive,inactive,inactive,inactive,inactive,,,,,,
COc1cccc(C2c3c(ncn(CCCN4CCOCC4)c3=N)Oc3ccc4ccccc4c32)c1 (centres undefined),inactive,inactive,inactive,inactive,inactive,inactive,inactive,,,,,,
CCc1nn2c(=O)cc(-c3ccncc3)nc2s1,inactive,inactive,inactive,inactive,25.2 µM (active),inactive,inactive,,,,,,

SMILES,Potency [1],Potency [2],Potency [3],Potency [4],Potency [5],Potency [6],Potency [7],"activity change, negative = inhibition [4]",viability [8] [%],Potency [9],Potency [10],Potency [11],Potency [12]
CC(=O)N(C(C)=O)n1c(C)nc2sc3c(c2c1=O)CCNC3,inactive,inactive,inactive,inactive,inactive,inactive,inactive,,,,,,
COc1ccc(C2=Nn3c(nnc3-c3cccc(OC)c3OC)SC2)cc1,inactive,inactive,inactive,inactive,inactive,inactive,inactive,,,,,,
O=S1(=O)N=C(Oc2ccccc2)c2ccccc21,inactive,inactive,inactive,,inactive,inactive,inactive,-14.1% [at 0.022 µM],,,,,
C[C@@](Cc1ccccc1)(C(=O)O)N1C(=O)c2ccc(C(=O)O)cc2C1=O,inactive,inactive,inactive,inactive,inactive,inactive,inactive,,,,,,
COc1ccc(N2Cc3cccc(C(=O)O)c3C2=O)c(OC)c1,inactive,inactive,inactive,inactive,inactive,inactive,inactive,,,,,,
FC(F)(F)c1cccc(N2CCN(C(=S)Nc3nccc4cccnc34)CC2)c1,11.3 µM (active),28.2 µM (active),7.94 µM (active),11.3 µM (active),10.1 µM (active),,7.98 µM (active),,,,,,
O=C(NCCN1CCN(c2cccc3ccc(O)cc23)CC1)c1ccc(F)cc1,inactive,15.8 µM (active),inactive,5.04 µM (active),inactive,,10.1 µM (active),,,,,,
O=C(O)c1cccc(-c2noc(-c3cccc(Cl)c3)n2)c1,inactive,0.381 µM (active),inactive,0.201 µM (active),,0.562 µM (active),,,,,,,
O=C(O)c1cccc(-c2noc(-c3cccc(C(F)(F)F)c3)n2)c1,inactive,0.956 µM (active),inactive,0.504 µM (active),inactive,,inactive,,,,,,
COc1cc(NS(=O)(=O)c2ccc([N+](=O)[O-])cc2)c2ncccc2c1,7.08 µM (active),0.712 µM (active),20 µM (active),10 µM (active),3.16 µM (active),,5.65 µM (active),,,,,,
O=C(O)c1ccc(N2C(=O)/C(=C/c3ccc(-c4ccc([N+](=O)[O-])cc4)o3)C=C2c2ccccc2)cc1,1.59 µM (active),11.3 µM (active),3.98 µM (active),20.1 µM (active),5.65 µM (active),,3.18 µM (active),,,,,,
N#Cc1c(C(=O)c2cccs2)no[n+]1[O-],3.98 µM (active),2.24 µM (active),0.282 µM (active),1.59 µM (active),3.16 µM (active),,0.225 µM (active),,,,,,
O=C1CCCC2=C1C(c1[nH]ncc1Cl)NC(=S)N2 (centres undefined),inactive,inactive,inactive,inactive,,inactive,,,,,,,
O=[N+]([O-])c1ccc(S(=O)(=O)c2ccc(Cl)cc2)nc1,0.504 µM (active),2.82 µM (active),0.251 µM (active),28.2 µM (active),3.16 µM (active),,0.283 µM (active),,,,,,
N#Cc1ccc(-c2ccc(CNc3ccc(N4CCCCC4)cc3)o2)cc1,0.0712 µM (active),0.712 µM (active),inactive,11.3 µM (active),2.25 µM (active),,8.96 µM (active),,,,,,
CCOC(=O)c1ccc(O)c2ncc(-c3ccc(C(=N)N)cc3)cc12,inactive,inactive,inactive,10.1 µM (active),inactive,,inactive,,,,,,
O=C(NN1CCCC1)NS(=O)(=O)c1ccc(Cl)cc1,inactive,inactive,inactive,inactive,inactive,,inactive,,,,,,
O=C(O)c1ccc(O)c2ncc(N3CCCN(C4CCCC4)CC3)cc12,inactive,inactive,inactive,14.2 µM (active),inactive,,inactive,,,,,,
CC(=O)NCCC(=O)N[C@@H](CCC(N)=O)C(=O)N[C@@H](CO)C(=O)N[C@@H](CCC(N)=O)C(=O)N[C@@H](CCC(N)=O)C(=O)N[C@H](C(=O)N[C@@H](Cc1ccccc1)C(=O)N[C@]1(C)CCCCCCC=CCCC[C@@](C)(C(=O)N[C@@H](CCC(N)=O)C(=O)N[C@@H](CC(N)=O)C(N)=O)NC(=O)[C@H](CC(C)C)NC(=O)[C@H](CC(C)C)NC(=O)[C@@H](CCCNC(=N)N)NC(=O)[C@H](Cc2c[nH]c3ccccc23)NC(=O)[C@H](CC(C)C)NC(=O)[C@H](CC(N)=O)NC1=O)[C@H](C)O,inactive,inactive,inactive,inactive,inactive,inactive,inactive,,109,inactive,inactive,inactive,inactive
CCOc1ccccc1-c1nnc2n1N=C(c1ccc(OC)cc1)CS2,inactive,7.94 µM (active),inactive,inactive,inactive,inactive,17.9 µM (active),,,,,,
O=C(NCCN1CCCC1)[C@H](Cc1ccc(OS(=O)(=O)c2cccc3cnccc23)cc1)NS(=O)(=O)c1cccc2cnccc12,inactive,inactive,inactive,inactive,,inactive,,,,,,,
NC(=O)c1ccc(C[C@H](C(=O)O)N2C(=O)c3ccc(C(=O)O)cc3C2=O)cc1,inactive,inactive,inactive,inactive,inactive,inactive,inactive,,,,,,
NC(=O)C1CCN(c2ncc(-c3ccc4c(c3)OCCO4)s2)CC1,0.896 µM (active),7.12 µM (active),inactive,7.98 µM (active),8.96 µM (active),,0.712 µM (active),,,,,,
